Bioassay records: PubChem BioAssay, several laboratories
CR mimetic SO = reduction of superoxide in aged yeast, primary screen, HTS; superoxide response (% of plate mean), % at 10 µM; S. cerevisiae aged cells, superoxide DHE fluorescence; hits give low values; AID 2690, 2010; 0.18% of 330,000 active;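 active = superoxide response under a set limit, about three screen SD below normal, cut at about 65% in these data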;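 note: yeast aged for seven days with compound at 30 °C before DHE staining; 100% = average MFI of all compound-treated wells on the plate with controls excluded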
NRP1-CendR mod = modulators of CendR peptide binding to NRP-1, primary screen, biochemical, fluorescence polarization, uHTS | inhibition, % at 25 µM | FAM-RPARPAR peptide binding to NRP-1 | AID 602438, 2012 | 0.85% of 360,000 active | Neuropilin-1 (Homo sapiens), O14786;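 active = inhibition or corrected inhibition above about 18%, plus a signal ratio from 0.5 to 1.5, limit read from the data, passing the limit was not always enough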
ALR inh = inhibitors of human ALR sulfhydryl oxidase, primary screen, biochemical, H2O2 detection, HRP-luminol luminescence, single point; FAD-linked sulfhydryl oxidase ALR (Homo sapiens), P55789; purified ALR, DTT oxidation; inhibition, % (no concentration beside the values); 3.8% of 290,000 active; AID 485317, 2010;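 active = mean replicate inhibition above about 79%, with every replicate also reaching it, limit read from the data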
APOBEC3A inh = APOBEC3A ssDNA deaminase inhibitors, primary screen, selectivity assay for APOBEC3G inhibitor project, biochemical, FAM/TAMRA oligo cleavage fluorescence | DNA dC->dU-editing enzyme APOBEC-3A (Homo sapiens), P31941 | 0.41% of 330,000 active | inhibition, % at 20 µM | recombinant A3A, FAM/TAMRA ssDNA deamination fluorescence;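 active = at least 40% inhibition at 20 µM here, with at most 30% in a related deaminase screen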;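 note: plate controls were A3A with DMSO for no effect and wells lacking A3A enzyme for full effect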
Target sequence (P31941 whole entry, looked up): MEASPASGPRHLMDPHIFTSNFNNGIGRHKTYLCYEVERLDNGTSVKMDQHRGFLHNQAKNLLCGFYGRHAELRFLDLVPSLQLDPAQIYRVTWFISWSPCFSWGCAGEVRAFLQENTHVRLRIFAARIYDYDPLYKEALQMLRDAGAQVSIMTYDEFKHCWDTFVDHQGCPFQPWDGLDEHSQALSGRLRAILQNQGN
APOBEC3G inh = APOBEC3G DNA deaminase inhibitors, primary screen, biochemical, fluorescence, single-stranded DNA substrate, uHTS. DNA dC->dU-editing enzyme APOBEC-3G (Homo sapiens), Q9HC16. recombinant A3G, ssDNA deamination FAM/TAMRA fluorescence. inhibition, % at 20 µM. 0.28% of 330,000 active;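 active = inhibition of at least 40% at 20 µM, with no more than 30% in the related APOBEC3A deaminase screen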;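 note: plate controls were DMSO wells with A3G for no effect and wells lacking A3G enzyme for full effect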
Target sequence (Q9HC16 whole entry, looked up): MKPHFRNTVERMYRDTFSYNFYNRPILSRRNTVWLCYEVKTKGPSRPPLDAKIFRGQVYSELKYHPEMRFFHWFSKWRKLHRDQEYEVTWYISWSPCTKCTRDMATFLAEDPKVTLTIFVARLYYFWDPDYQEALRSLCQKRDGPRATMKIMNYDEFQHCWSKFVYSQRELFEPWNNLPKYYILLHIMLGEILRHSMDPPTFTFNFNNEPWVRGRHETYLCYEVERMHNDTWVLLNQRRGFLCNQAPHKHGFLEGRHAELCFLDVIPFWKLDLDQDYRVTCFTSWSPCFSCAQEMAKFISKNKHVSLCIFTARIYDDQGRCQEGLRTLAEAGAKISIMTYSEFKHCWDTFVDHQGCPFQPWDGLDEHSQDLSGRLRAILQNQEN
M18AAP inhibitor = PfM18AAP inhibitors, malaria aminopeptidase, primary screen, biochemical, QFRET, recombinant enzyme | M18 aspartyl aminopeptidase (Plasmodium falciparum 3D7) | AID 1822, 2009 | H-Glu-NHMec fluorogenic cleavage | inhibition, % at 7.35 µM | 1.2% of 290,000 active;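 active = inhibition above the campaign mean inhibition over all tested compounds plus 3 SD, cut at about 28% in these data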;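 note: 0% = plate median of test compound wells and 100% = 2 mM ZnCl2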
* = called active by the depositor; . = no result given. A selection: hits, their analogues and other compounds. The true share with any hit is near 5.2%.

SMILES | CR mimetic SO | NRP1-CendR mod | ALR inh | APOBEC3A inh | APOBEC3G inh | M18AAP inhibitor
CCCCC(=O)OCC(=O)Nc1ccc(SC(F)F)cc1 | 97 | -12 | 98* | -1 | -8 | 4
CCOc1ccc(NC(=O)N2CCC(C(N)=O)(N3CCCCC3)CC2)cc1 | 150 | 0 | -3 | -2 | -2 | 28*
Cc1ccc(C)c(S(=O)(=O)N/N=C/c2ccc(F)cc2)c1 | 85 | -2 | 12 | 1 | -4 | -1
CCN(CC)CCN1CCn2c3c(c4cc(C)ccc42)CCCC31 (stereo not given) | 72 | -7 | 99* | 3 | 4 | 5
Cc1ccc(CS(=O)Cc2ccc(C(=O)NCc3ccccc3Cl)o2)cc1 (stereo not given) | 118 | 1 | -2 | -5 | -7 | -3
CCc1cccc(NC(=O)CCc2c(C)nn(-c3ccc(N4CCOCC4)nn3)c2C)c1 | 84 | 32* | -7 | 0 | 2 | -10
Cc1ccc(C(=O)NC(=S)NNC(=O)c2ccccc2[N+](=O)[O-])cc1 | 106 | 1 | 99* | -6 | 18 | 23
COc1ccc(C(=O)N/N=C(/C)c2cccc(NC(=O)c3ccncc3)c2)cc1OC | 98 | -4 | -14 | -2 | -4 | -4
Cc1ccc[n+](C(C)C(=O)c2ccc(Cl)cc2)c1 (stereo not given) | 99 | 0 | -4 | -8 | -5 | 1
CCOC(=O)c1c(NC(=O)COC(=O)Cc2c[nH]c3ccccc23)sc(C(=O)N(C)C)c1C | 131 | -2 | 4 | -4 | -13 | .
COc1ccc(C2NC(=O)c3ccccc3O2)cc1 (stereo not given) | 97 | 23* | -8 | -2 | -6 | 0
O=C(NC(=S)N1CCN(c2ccc(O)cc2)CC1)c1ccco1 | 81 | -4 | 99* | -4 | -7 | .
COc1ccc(/C=C2\CCn3c2nc2ccccc2c3=O)cc1OC | 114 | 2 | -9 | -4 | -3 | 0
CCCC(=O)Nc1ccc(N2CCOCC2)cc1 | 108 | -9 | 43 | -2 | -1 | 6
CCN1C(=O)/C(=C2/Sc3ccccc3N2CC)SC1=S | 96 | 48* | -5 | -7 | -5 | -1
CCc1c(C)nc2ncnn2c1N1CCCC(C(=O)Nc2ccc(NC(C)=O)cc2)C1 (stereo not given) | 104 | 29* | -4 | -2 | -6 | -9
Cc1oc(C(C)(C)C)cc1C(=O)Nc1cccc(/C=C\C(=O)O)c1 | 99 | 3 | . | -4 | -11 | 2
COc1ccc(CCn2c(C(C)C)nc3c(c(=O)c4ccccc4n3C)c2=O)cc1 | 102 | 1 | -1 | 0 | 0 | 2
O=C(O)CCN1C(=O)/C(=C\c2ccc(-c3nc4ccccc4s3)o2)SC1=S | 161 | -104 | 98* | 20 | 17 | -4
Cc1ccc(C(C)C)c(OCC(=O)Nn2c(=O)[nH]c3ccccc3c2=O)c1 | 99 | 5 | . | 3 | 1 | 7
COc1ccc(N/N=C(\C=N\O)C(=O)c2ccc(OC)cc2)cc1 | 96 | 2 | 93* | -7 | -8 | -5
CCN(CC)S(=O)(=O)c1cccc2nsnc12 | 87 | 27* | -3 | 0 | -5 | -8
O=C(NCCn1cc(SCc2ccccc2)c2ccccc21)c1ccccc1F | 108 | 8 | 59 | -3 | -6 | 5
CCN1C(=O)C(=O)c2cc(C)ccc21 | 101 | 34* | -7 | 1 | -4 | .
CC(C)c1ccc(NC(=S)NNC(=O)C2CC2)cc1 | 92 | -10 | 16 | 1 | -3 | 2
SMILES | CR mimetic SO | NRP1-CendR mod | ALR inh | APOBEC3A inh | APOBEC3G inh | M18AAP inhibitor
CCN(CC)CCCn1c2c(c(SCC(=O)Nc3ccccc3Cl)nc1=O)CCC2 | 100 | 3 | 98* | -1 | -6 | .
Cc1noc(C)c1CSCC(=O)Nc1cc(S(=O)(=O)N2CCOCC2)ccc1OC(C)C | 97 | -3 | -8 | 1 | 0 | .
c1ccc(Nc2cccc(Nc3ccccc3)n2)cc1 | 87 | -8 | 99* | 0 | 0 | 11
COc1cc(C2c3sc(=O)[nH]c3SC3C(=O)N(c4ccc(Br)cc4)C(=O)C32)ccc1O (stereo not given) | 107 | -13 | 59 | 0 | -1 | 28*
O=c1ccc(N=Nc2ccccc2)ccc1O | 102 | 4 | 98* | . | . | 16
O=C(O)CS(=O)(=O)c1ccc(C(F)(F)F)cn1 | 91 | 36* | -10 | -3 | -4 | -16
Cc1ccc(/C=N/NC(=O)c2ccccc2OCc2cccc(Br)c2)o1 | 91 | 3 | 2 | 0 | -5 | 2
CC(=O)c1cn(C(=O)c2ccc(Cl)cc2)c2ccccc12 | 94 | 8 | -1 | -1 | -8 | 0
O=C(CCc1c[nH]c2ccccc12)NCCc1ccc(O)cc1 | 103 | 2 | 85* | -2 | -5 | -8
COC(=O)C1=C(C)Nc2nc(SCc3ccccc3)[nH]c(=O)c2C1c1cccs1 (stereo not given) | 119 | -18 | -5 | -1 | -4 | -10
CCOC(=O)CSc1c(-c2ccc(Cl)cc2)[nH]c2ccccc12 | 87 | -1 | 2 | -1 | 3 | -7
Cc1cccc2sc(NC(=O)c3ccc(Cl)s3)nc12 | 106 | -4 | 97* | -3 | -5 | 0
CCOc1ccc(NC(=O)CSCc2cnn(-c3ccccc3)c2-n2cccc2)cc1 | 95 | -3 | 99* | -3 | -10 | -4
COC(=O)c1ccc(CSc2nc3ccccc3c(=O)n2Cc2ccco2)o1 | 90 | -1 | 94* | -2 | -2 | -8
CC(=O)Nc1ccc(S(=O)(=O)Nc2nc3ccccc3nc2Sc2nncn2C)cc1 | 95 | -2 | 99* | -5 | -12 | 1
CCc1ccc2oc(-c3ccc(NC(C)=O)cc3)nc2c1 | 96 | -21 | 96* | 0 | -3 | 2
CCC(=O)Nc1ccc(NC(=O)c2cccc3ccccc23)cc1 | 96 | 7 | . | -3 | -5 | -1
CCN(CC)S(=O)(=O)c1cc(NC(=O)CSc2nc3c(cc2C#N)C(=O)CC(C)(C)C3)ccc1C | 106 | -6 | 99* | -3 | -8 | 3
CCCCSc1nc2c(c(=O)[nH]1)CCC2 | 102 | 4 | 4 | 1 | -5 | 0
COc1ccc(NS(=O)(=O)c2cccc(C(=O)NCC3CCCO3)c2)cc1 (stereo not given) | 104 | 4 | -11 | -3 | -8 | .
CN1CCN(CCCNC(=O)c2ccc3c(c2)N(Cc2ccccc2)CCS3)CC1 | 113 | 3 | 99* | 2 | 3 | -5
COCCN(CCOC)C(=O)c1ccc(CSc2nc3ccccc3s2)cc1 | 100 | -3 | 92* | -1 | -1 | -15
